We go through 70 molecules from the antibiotic and cytotoxicity screens of Wong et al. (2023).

About 500 (1.3%) of roughly 39,000 compounds were called active. The list comes from a sample in which actives are over-represented; it also holds similar structures and randomly drawn compounds.

For the assay, the system named is S. aureus RN4220. Kind of assay: growth inhibition call (relative growth <= 0.2). The note with it: 50 µM.
Regarding `C[C@@]1(F)[C@H](O)[C@@H](CO)O[C@H]1n1ccc(N)nc1=O`, the growth inhibition call is “inactive”.

On to `C[C@H](CO)N1C[C@H](C)[C@@H](CN(C)Cc2ccc(C(F)(F)F)cc2)Oc2ccc(NS(C)(=O)=O)cc2C1=O`, for which the growth inhibition call is “inactive”. Turning to `C[C@H]1CN([C@@H](C)CO)C(=O)c2cc(NC(=O)c3ccncc3)ccc2O[C@@H]1CN(C)S(=O)(=O)c1ccc(F)cc1`, the growth inhibition call was “inactive”. In the case of `C[C@@H]1CN([C@H](C)CO)C(=O)CCCn2cc(nn2)CO[C@H]1CN(C)C(=O)c1ccc(N2CCN(C)CC2)cc1` it was “inactive”; in that of `C[C@H](CO)N1C[C@H](C)[C@@H](CN(C)Cc2ccc(C(=O)O)cc2)Oc2ccc(NC(=O)Cn3cnnn3)cc2C1=O`, “inactive”.

On to `C[C@@H]1CN([C@H](C)CO)C(=O)c2cc(NC(=O)C3CCCCC3)ccc2O[C@@H](C)CCCCO[C@@H]1CN(C)Cc1ccc2c(c1)OCO2`, for which the growth inhibition call was “inactive”. With `CCN(CC)CCOc1ccc(C(=C(Cl)c2ccccc2)c2ccccc2)cc1.O=C(O)CC(O)(CC(=O)O)C(=O)O` the entry was “inactive”. In the case of `C[C@@H]1CN([C@@H](C)CO)C(=O)c2cc(NC(=O)Nc3ccc(C(F)(F)F)cc3)ccc2O[C@@H]1CN(C)Cc1ccccc1` it was “inactive”. With `CCCNC(=O)N1C[C@H](O)COC[C@@H]2O[C@H](CC(=O)N3CCN(C)CC3)CC[C@H]21` the entry was “inactive”; with `C=CC1=C(C(=O)O)N2C(=O)[C@@H](NC(=O)/C(=N\OCC(=O)O)c3csc(N)n3)[C@H]2SC1`, “active”; with `COC1(NC(=O)Cc2cccs2)C(=O)N2C(C(=O)[O-])=C(COC(N)=O)CSC21.[Na+]` (stereo not given), “active”.

`CC[C@H]1OC(=O)[C@H](C)[C@@H](O[C@H]2C[C@@](C)(OC)[C@@H](O)[C@H](C)O2)[C@H](C)[C@@H](O[C@@H]2O[C@H](C)C[C@H](N(C)C)[C@H]2O)[C@](C)(O)C[C@@H](C)C(=O)[C@H](C)[C@@H](O)[C@]1(C)O`: the growth inhibition call is “active”.

With `COc1ccc(CN(C)C[C@@H]2Oc3ccc(NC(=O)Nc4ccc(C(F)(F)F)cc4)cc3C(=O)N([C@@H](C)CO)C[C@@H]2C)cc1`, the growth inhibition call is “inactive”. In the case of `CO[C@@H]1CN(C)C(=O)c2ccc(NS(C)(=O)=O)cc2OC[C@H](C)N(C(=O)C2CCCCC2)C[C@@H]1C` it was “inactive”; in that of `C[C@H]1CN([C@@H](C)CO)C(=O)c2cc(NC(=O)Nc3ccc(C(F)(F)F)cc3)ccc2O[C@H]1CN(C)Cc1ccccc1`, “active”. In the case of `Cc1ccc(S(=O)(=O)N(C)C[C@H]2Oc3c(NC(=O)C4CC4)cccc3C(=O)N([C@@H](C)CO)C[C@@H]2C)cc1` it was “inactive”; in that of `C[C@H](CO)N1C[C@H](C)[C@@H](CN(C)S(=O)(=O)c2ccc(F)cc2)Oc2c(NC(=O)c3ccncc3)cccc2C1=O`, “inactive”. With `Cc1cc(O)c(C(=O)NC(C(=O)NC2C(=O)N3C(C(=O)O)=C(CSc4nnnn4C)CSC23)c2ccc(O)cc2)cn1` (stereo not given), the growth inhibition call was “active”.

For the molecule `C=C1C[C@]23CC[C@@H]4[C@@](C)(CCC[C@@]4(C)C(=O)O)[C@H]2CC[C@H]1C3`, the growth inhibition call was “active”. In the case of `Nc1nnc(CC(=O)N2CCCCC2)o1` it was “inactive”; in that of `CCCc1c(SCCCOc2ccc(C(C)=O)c(OCCCC(=O)O)c2CCC)ccc(C(C)=O)c1O`, “active”; in that of `CN[C@H]1CC[C@@H](c2ccc(Cl)c(Cl)c2)c2ccccc21`, “inactive”.

In the case of `C[C@@H]1CN([C@H](C)CO)C(=O)Cc2cc(NC(=O)Nc3ccc4c(c3)OCO4)ccc2O[C@H]1CN(C)S(C)(=O)=O`, the growth inhibition call was “inactive”. Regarding `C[C@@H]1CN([C@@H](C)CO)C(=O)c2cc(NC(=O)Nc3ccc(C(F)(F)F)cc3)ccc2O[C@@H](C)CCCCO[C@H]1CN(C)C(=O)C1CCCCC1`, the growth inhibition call was “inactive”. With `C[C@@H]1CN([C@H](C)CO)C(=O)c2cc(NC(=O)CCCN(C)C)ccc2O[C@H]1CN(C)S(=O)(=O)c1cccs1` the entry was “inactive”; with `C[C@@H]1CN([C@@H](C)CO)C(=O)c2cc(NC(=O)CCN3CCOCC3)ccc2O[C@H]1CN(C)S(=O)(=O)c1ccc(F)cc1`, “inactive”; with `C[C@H](CO)N1C[C@H](C)[C@H](CN(C)Cc2ccc(Cl)c(Cl)c2)Oc2ccc(NC(=O)Nc3ccc(F)cc3)cc2CC1=O`, “inactive”. In the case of `COc1cccc(C(=O)Nc2ccc3c(c2)C(=O)N(C)[C@@H]2CC[C@H](CC(=O)NCC4CC4)O[C@@H]2CO3)c1` it was “inactive”; in that of `CC(C)C1=CC2=CCC3C(C)(C(=O)O)CCCC3(C)C2CC1` (stereo not given), “active”. For the molecule `COc1ccc(NC(=O)N(C)C[C@H]2OCCCC[C@@H](C)Oc3ccc(NS(=O)(=O)c4ccc(OC)cc4)cc3C(=O)N([C@@H](C)CO)C[C@@H]2C)cc1`, the growth inhibition call was “inactive”. In the case of `COc1ccc(S(=O)(=O)Nc2ccc3c(c2)C(=O)N([C@@H](C)CO)C[C@H](C)[C@H](CN(C)CC2CC2)O3)cc1`, the growth inhibition call is “inactive”. In the case of `NC(C(=O)NC1C(=O)N2C(C(=O)O)=C(Cl)CSC12)c1ccccc1` (stereo not given) it was “active”. With `O=C(C[C@@H]1C[C@H]2c3cc(NS(=O)(=O)c4ccc(F)cc4)ccc3O[C@H]2[C@@H](CO)O1)NCc1ccc(Oc2ccccc2)cc1` the entry was “inactive”. Take `C[C@@H]1CN([C@H](C)CO)C(=O)c2cc(NS(=O)(=O)c3cn(C)cn3)ccc2O[C@@H](C)CCCCO[C@@H]1CN(C)CC1CC1`: the growth inhibition call was “inactive”.

Take `Cc1ccc(-c2c[nH]c(=S)[nH]2)cc1`: the growth inhibition call was “inactive”. In the case of `C[C@@H]1CN([C@H](C)CO)C(=O)c2cc(-c3ccncc3)cnc2O[C@H]1CN(C)S(=O)(=O)c1ccccc1` it was “inactive”; in that of `O=C(C[C@H]1CC[C@@H]2[C@H](COC[C@@H](O)CN2Cc2cc(F)ccc2F)O1)N[C@@H]1CCN(Cc2ccccc2)C1`, “inactive”. With `Cc1c2oc3c(C)ccc(C(=O)N[C@@H]4C(=O)N[C@H](C(C)C)C(=O)N5CCC[C@H]5C(=O)N(C)CC(=O)N(C)[C@@H](C(C)C)C(=O)O[C@@H]4C)c3nc-2c(C(=O)N[C@@H]2C(=O)N[C@H](C(C)C)C(=O)N3CCC[C@H]3C(=O)N(C)CC(=O)N(C)[C@@H](C(C)C)C(=O)O[C@@H]2C)c(N)c1=O` the entry was “inactive”; with `Nc1nc(C(=CCC(=O)O)C(=O)NC2C(=O)N3C(C(=O)O)=CCSC23)cs1` (stereo not given), “active”. Regarding `C[C@@H]1CN([C@@H](C)CO)C(=O)c2cccc(NC(=O)C3CCOCC3)c2O[C@@H]1CN(C)Cc1ccncc1`, the growth inhibition call is “inactive”. With `CCCCCCCCCC(=O)N[C@@H](Cc1c[nH]c2ccccc12)C(=O)N[C@H](CC(N)=O)C(=O)N[C@@H](CC(=O)O)C(=O)N[C@@H]1C(=O)NCC(=O)N[C@@H](CCCN)C(=O)N[C@@H](CC(=O)O)C(=O)N[C@H](C)C(=O)N[C@@H](CC(=O)O)C(=O)NCC(=O)N[C@H](CO)C(=O)N[C@@H]([C@H](C)CC(=O)O)C(=O)N[C@@H](CC(=O)c2ccccc2N)C(=O)O[C@@H]1C` the entry was “active”; with `C[C@H]1CN([C@@H](C)CO)C(=O)c2cc(NC(=O)Nc3ccc(C(F)(F)F)cc3)ccc2O[C@@H]1CN(C)CC1CCCCC1`, “inactive”; with `COc1ccc(NC(=O)N2CCCCN3[C@H](COCCN(C)C)[C@H](c4ccc(C#Cc5ccccc5)cc4)[C@@H]3C2)cc1`, “active”. With `C[C@@H]1CCCCO[C@@H](CN(C)Cc2ccc(C(=O)Nc3ccccc3N)cc2)[C@@H](C)CN([C@H](C)CO)C(=O)c2cc(NS(=O)(=O)c3ccc(F)cc3)ccc2O1` the entry was “inactive”; with `C[C@H](O)C#Cc1ccc2c(c1)O[C@H](CN(C)C(=O)CN(C)C)[C@H](C)CN([C@H](C)CO)S2(=O)=O`, “inactive”; with `O=C(O)c1cnc(N2CCCC2)nc1`, “inactive”. With `C[C@@H]1CN([C@@H](C)CO)C(=O)c2cc(NC(=O)Nc3ccc(C(F)(F)F)cc3)ccc2O[C@@H](C)CCCCO[C@H]1CN(C)S(=O)(=O)c1cn(C)cn1` the entry was “inactive”.

Turning to `CO[C@@H](CN(C)C(=O)Nc1ccc(C(F)(F)F)cc1)[C@H](C)CN(Cc1ccccc1Cl)[C@H](C)CO`, the growth inhibition call was “inactive”. In the case of `C[C@@H]1CN([C@@H](C)CO)C(=O)CCCn2nncc2CO[C@@H]1CN(C)C(=O)Nc1ccc(C(F)(F)F)cc1` it was “inactive”; in that of `CN(C)CCN1C[C@@H]2CN(C(=O)c3cnc[nH]3)C[C@H]2C1=O`, “inactive”; in that of `C[C@H](CO)N1C[C@H](C)[C@@H](CN(C)Cc2ccc(Oc3ccccc3)cc2)Oc2ccc(NS(=O)(=O)c3ccc(F)cc3)cc2C1=O`, “inactive”. With `Cc1noc(C)c1NC(=O)Nc1ccc2c(c1)C(=O)N([C@@H](C)CO)C[C@@H](C)[C@@H](CN(C)C(=O)Nc1ccc(C(F)(F)F)cc1)O2` the entry was “active”; with `CC(C)(C)C1CCC(OC[C@@H](O)CN2CCC(CN3C(=O)c4cccc5cccc(c45)C3=O)CC2)CC1` (stereo not given in full), “active”; with `COC1C(OC(N)=O)C(O)C(Oc2ccc3c([O-])c(NC(=O)c4ccc(O)c(CC=C(C)C)c4)c(=O)oc3c2C)OC1(C)C.[Na+]` (stereo not given), “active”. Regarding `O=C1NCC(=O)N2[C@@H]1C[C@@H](C(=O)O)[C@H]2c1ccc(O)cc1`, the growth inhibition call was “inactive”. In the case of `Cc1noc(C)c1NC(=O)Nc1ccc2c(c1)C(=O)N([C@@H](C)CO)C[C@H](C)[C@@H](CN(C)C(=O)Nc1ccc(C(F)(F)F)cc1)O2` it was “inactive”. In the case of `COC(=O)c1nc[nH]c1C(=O)OC`, the growth inhibition call was “inactive”. With `C[C@H](CO)N1C[C@H](C)[C@H](CN(C)C)OCCCC[C@H](C)Oc2ccc(NS(=O)(=O)c3cn(C)cn3)cc2C1=O` the entry was “inactive”; with `C[C@H](CO)N1C[C@H](C)[C@@H](CN(C)S(=O)(=O)c2ccccc2)OCCCC[C@H](C)Oc2ccc(NC(=O)c3ccccc3)cc2C1=O`, “inactive”. With `CC(C)=CCCC1(C)C=Cc2c(O)c3c(c(CC=C(C)C)c2O1)OC12C(=CCCC1C(C)(C)OC2(CC=C(C)C(=O)O)C(=O)O)C3=O` (stereo not given) the entry was “active”; with `Cc1cc(O[C@@H](CCC(F)(F)F)c2ccc(C(=O)NCCC(=O)O)cc2)cc(C)c1-c1ccc(C(C)(C)C)cc1`, “active”; with `C[C@@H]1CN([C@H](C)CO)C(=O)c2cc(NS(=O)(=O)c3ccc(F)cc3)ccc2O[C@H]1CN(C)S(=O)(=O)c1cccs1`, “inactive”. On to `Cc1cccnc1[C@@H](NC(=O)C1CCN(Cc2ccc(Cl)c(Cl)c2)CC1)c1ccc(Cl)cc1`, for which the growth inhibition call was “inactive”.

For the molecule `COc1cccc(OC)c1C(=O)NN`, the growth inhibition call is “inactive”. Consider `COc1ccc(S(=O)(=O)Nc2ccc3c(c2)C(=O)N([C@H](C)CO)C[C@@H](C)[C@@H](CN(C)Cc2ccccc2)OCCCC[C@@H](C)O3)cc1`, for which the growth inhibition call was “inactive”. In the case of `O=C(N[C@H]1CC[C@@H](CC(=O)N2CCOCC2)O[C@H]1CO)c1ccc2c(c1)OCO2` it was “inactive”; in that of `CN(C)c1cc(CN)ccn1`, “inactive”. In the case of `C[C@H]1CCCCO[C@H](CN(C)S(=O)(=O)c2ccc(F)cc2)[C@@H](C)CN([C@@H](C)CO)C(=O)c2cc(NC(=O)Nc3cccc4ccccc34)ccc2O1` it was “inactive”; in that of `C[C@H]1CN([C@@H](C)CO)C(=O)c2cc(NC(=O)Nc3ccc(C(F)(F)F)cc3)ccc2O[C@@H]1CN(C)C(=O)Nc1ccc2c(c1)OCO2`, “inactive”; in that of `Cl.N=C(NN=Cc1ccc(Cl)cc1)NN=Cc1ccc(Cl)cc1`, “inactive”.
